Experimental data taken from PubChem BioAssay (NCI).
Compounds without any hit were thinned out: in the full panel of roughly 83,000, 20% have a hit.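 Single-dose data. Exposure time 48 hours. Values below 10 considered active.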 A number with no mark means an inactive call. Calls of active or inactive are those of the source.

Tests used:
Experiment in all cases: NCI-60 one-dose screen, 48 h (100 = growth as untreated, 0 = no growth, -100 = all killed)
Conditions in all cases: 10 µM unless noted
[1] = system: HCT-15 colon
[2] = system: HT29 colon
[3] = system: SNB-75 CNS
[4] = system: SNB-19 CNS
[5] = system: U251 CNS
[6] = system: PC-3 prostate
[7] = system: SK-MEL-5 melanoma
[8] = system: UACC-62 melanoma
[9] = system: LOX IMVI melanoma
[10] = system: SK-MEL-28 melanoma
[11] = system: SK-MEL-2 melanoma
[12] = system: EKVX NSCLC
[13] = system: SN12C renal
[14] = system: UO-31 renal
[15] = system: TK-10 renal
[16] = system: A498 renal
[17] = system: CCRF-CEM leukemia
[18] = system: MOLT-4 leukemia

Compound | growth [1] | growth [2] | growth [3] | growth [4] | growth [5] | growth [6] | growth [7] | growth [8] | growth [9] | growth [10] | growth [11] | growth [12] | growth [13] | growth [14] | growth [15] | growth [16] | growth [17] | growth [18]
CN(C)CCCOc1c(Br)cc(/C=C/C(=O)N(C)CCc2cc(Br)c(OCCCN(C)C)c(Br)c2)cc1Br | 9.92% (active) | -19.1% (active) | 73.3% | 48.6% | 7.24% (active) | 65.1% | 64.4% | -26.5% (active) | -23.1% (active) | -49.4% (active) | 89.3% | 78.7% | 72.8% | 65.7% | 106% | 60.5% | 4.13% (active) | -1.09% (active)
O=C(Nc1cccc([N+](=O)[O-])c1)Nc1cccc([N+](=O)[O-])c1 | 24.6% | 40.9% | 107% | 52% | 50.8% | 12.7% | 55% | 29.9% | 51.3% | 60.3% | 53.9% | 50.4% | 70.3% | 46.6% | 39% | 33.1% | 15.5% | 9.18% (active)
O=C(O)c1ccc(-n2cc(/C=N/Nc3ccc(Cl)cc3)c(-c3ccc(F)c(F)c3)n2)cc1 | 52.1% | 93.4% | 89.6% | 86.6% | 81.1% | 60.2% | 72.3% | 39.1% | 44.2% | 73.6% | 75.5% | 59.7% | 93.2% | 46% | 94.1% | 49.9% | 32.3% | 37.6%
CCCCOc1c(N)cccc1C(=O)OCCN(CC)CC | 109% | 85.8% | 102% | 99.9% | 96.5% | 86.8% | 105% | 95.2% | 102% | 112% | 96.6% | 104% | 95.7% | 80.8% | 81.8% | 90.5% | 90.6% | 60.2%
C=C1C(=O)O[C@H]2[C@H]1CC/C(COC(=O)c1ccc3ccccc3c1)=C\CC[C@@]1(C)O[C@@H]21 | -45.4% (active) | -87.5% (active) | 25.1% | 11.6% | -67.3% (active) | -64% (active) | -74.6% (active) | -73% (active) | -89.7% (active) | -61.2% (active) | -70.4% (active) | -75.5% (active) | -54% (active) | -98.9% (active) | -95.9% (active) | 64.1% | -22.9% (active) | -14.1% (active)
Cc1c(NC(=O)c2sc3nc4c(cc3c2N)CN(Cc2ccccc2)CC4)cccc1C(F)(F)F | 29.3% | 12.2% | 45.8% | 50.5% | 38.2% | 56% | 41.9% | 37.2% | 42.3% | 74% | 49.5% | 62.1% | 55.2% | 65.6% | 96% | 52% | 15.6% | 25.9%
CC1(C)CC(=O)C2=C(C1)OC1=C(C(=O)CC(C)(C)C1)C2c1ccc(OCc2cn(-c3ccc(F)cc3F)nn2)cc1 | 105% | 96.9% | 104% | 99.9% | 91.7% | 77.7% | 58.4% | 58.6% | 97.7% | 103% | 93.8% | 99.4% | 99.4% | 89.6% | 109% | 46.9% | 84.9% | 77.2%
Cc1nc(-c2ccc(Cl)cc2)ccc1NC(=O)Nc1cccc(C(F)(F)F)c1 | 82.1% | 75.7% | 92.8% | 108% | 76.7% | 80.5% | 95.3% | 95.6% | 92.9% | 110% | 95.4% | 101% | 93.7% | 90.8% | 90.7% | 95.2% | 78.6% | 88.2%
C#CCn1c(-c2cc(OC)c(OC)cc2Br)nc(-c2ccccc2)c1-c1ccccc1 | 29.7% | 9% (active) | 43.1% | 55% | 45.4% | 25.2% | 12.4% | 40% | 34.9% | 69.8% | 28.1% | 37.4% | 69.6% | 33.9% | 67.1% | 37.7% | 39.2% | 31.6%
COc1ccc2c(c1)OC(N(C(C)=O)C(C)=O)=C(C#N)C2c1ccc(F)cc1 (stereo unspecified) | 24.9% | 8.69% (active) | 8.71% (active) | 28.6% | 30.8% | 21.9% | 18.9% | 34.5% | 47.7% | 64.4% | 25.1% | 47.9% | 51.5% | 45.8% | 71.2% | 12.8% | 10.9% | 28.7%
C[C@]12CC[C@@H]3c4ccc(O)c(N)c4CC[C@H]3[C@@H]1CC[C@@H]2O | 101% | 103% | 94.3% | 109% | 110% | 97.6% | 99.5% | 97.1% | 96.7% | 118% | 102% | 78.5% | 105% | 109% | 135% | 96% | 75.9% | 80.8%
Cc1ccc(NC(=O)CN2CCOCC2)cc1Cl | 102% | 80.6% | 97.4% | 94.8% | 97.7% | 74.7% | 95.6% | 92.7% | 101% | 104% | 95.1% | 93.2% | 93.1% | 90.4% | 95.6% | 61.3% | 78.9% | 90.2%
N#Cc1c(N)nc2c(c1N)C(c1ccc(Cl)cc1)C1=C(CCCC1=O)N2c1sc2c(c1C#N)CCCC2 (stereo unspecified) | 102% | 81.2% | 91.4% | 92.4% | 99.7% | 89% | 98.6% | 88.3% | 81.5% | 96.6% | 95.8% | 93.7% | 95.4% | 95.9% | 89.2% | 100% | -34% (active) | 90%
CC1CCC(C(C)C)C(NN)C1 (stereo unspecified) | 104% | 77.1% | 103% | 106% | 96.3% | 93.9% | 102% | 96.7% | 103% | 111% | 101% | 102% | 102% | 88.8% | 96.5% | 105% | 89.5% | 65.9%
O=C(NNC(=O)c1ccc([N+](=O)[O-])cc1)c1ccc([N+](=O)[O-])cc1 | 97% | 101% | 84.5% | 109% | 104% | 102% | 99.8% | 99.9% | 97.2% | 109% | 107% | 93.7% | 112% | 95.4% | 96.1% | 90.5% | 91.6% | 100%
C#C[C@@]1(O)[C@@H](CO)O[C@@H](n2cc(Br)c3c(Cl)ccnc32)[C@@H]1O | 8.13% (active) | 12.2% | 35.9% | 37.1% | 70.9% | -25.7% (active) | 73.7% | 68% | -34% (active) | 98.9% | 68.7% | 58.7% | 23.7% | 45.2% | 63.3% | -20% (active) | 12.8% | 1.9% (active)
CCOc1ccc(-n2c(-c3cc(OC)c(OC)c(OC)c3)nnc2-c2ccc(OC)cc2N)cc1 | 64.9% | 52.7% | 76.3% | 75.5% | 65.6% | 63.3% | 66% | 66.7% | 80.3% | 80.2% | 65.6% | 82.4% | 91.5% | 57.4% | 70% | 67.3% | 42.3% | 36.8%
